In PubChem BioAssay (NCI) one finds growth data, which are given here for 14 molecules.

Compounds without any hit were thinned out: in the full panel of roughly 83,000, 20% have a hit.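 Testing used 96-well plates and a 48-hour single-concentration exposure. Example: -40 means 40% of the starting cells died.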 Unmarked numbers belong to inactive results. Activity calls are given as the source filed them. Rule for the calls: active = growth percent below 10; inactive = the rest.

This assay has as its system MDA-MB-468 breast. As to the kind of experiment: NCI-60 one-dose screen, 48 h (100 = growth as untreated, 0 = no growth, -100 = all killed). Particulars: 10 µM unless noted.
For `CN(Cc1cc(Br)cc(Br)c1O)Cc1cc(Br)cc(Br)c1O`, the growth is -1.21% (active). As for `CC(NC(N)=S)c1ccccc1` (centres undefined), the growth was -11.5% (active). The figure for `O=C(NNC(=O)c1ccncc1)Nc1ccc([N+](=O)[O-])cc1` is 106%; for `CC(=O)O[C@]1(C)C[C@H](O)[C@]2(O)C=CO[C@H](O[C@@H]3O[C@H](CO)[C@@H](O)[C@H](O)[C@H]3O)[C@@H]21` it is 96.8%; for `Oc1c(C(Nc2cccc3ccccc23)c2ccccc2)ccc2cccnc12` (centres undefined) it is 26.7%.

Regarding `CCCCCCCCCCCCCCCCCCOc1ccccc1CC(=O)NCC[N+](C)(C)C`, the growth is 19%.

As for `O=C(NS(=O)(=O)c1ccccc1)n1cc(-c2ccncc2)c(-c2cc(O)cc(Cl)c2)n1`, the growth is 98.4%. With `Cc1c(CN2CCN(C(=O)[C@H](C)O)CC2)sc2c(N3CCOCC3)nc(-c3cnc(N)nc3)nc12`, the growth is -49.6% (active).

For the molecule `COc1ccc(-c2nn(-c3ccc(S(C)(=O)=O)cc3)cc2/C=N/O)cc1`, the growth is 117%.

As for `Cn1c2ccccc2c2c3c(c4c5ccccc5n(C)c4c21)C(=O)OC3`, the growth was 101%.

As for `CC(=O)N1N=C(c2ccc(Nc3nc(Nc4ccc(F)cc4)nc(Nc4ccc(Cl)cc4)n3)cc2)CC1c1ccc(N(C)C)cc1` (centres undefined), the growth is 56.2%. The value for `CCOc1ccc2nc(NC(=O)c3ccc(C(F)(F)F)cc3)sc2c1` was 111%; that for `O=C1N[C@@H]2NC(=[N+]3CCOCC3)N[C@@H]2N1` was 99.6%. The figure for `Cc1ccc(N2C3c4ccccc4N(S(=O)(=O)c4ccc(C)cc4)C2c2ccccc2N3S(=O)(=O)c2ccc(C)cc2)cc1` is 120%.
